Values joined by “and” are separate entries in the source; they are usually repeats but may differ in a detail not shown here. Equal entries are not always repeated. Inconclusive results are not listed. More than one record can exist for a structure, and the calls need not agree. Active and inactive are the calls of the source. Rule for the calls, unless noted: active = hit-call score of the fitted dose curve at least 0.9, where 1 is the maximum; inactive = score below 0.9.
Experiments:
[1] = CCTE_Deisenroth_5AR_NBTE_donor: CCTE's 5alpha-reductase NanoBRET Target Engagement Assay […], Deisenroth Lab (AID 2284319); conditions: actives raise or lower the signal
Summary of the method: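 In this secondary endpoint, donor luminescence from SRD5A2-NanoLuc in transfected HEK293T flags artifacts. Test chemical (10 nM - 29.9 uM) is present five hours, tracer the last two; mock-tracer wells run plate-matched; data fitted bidirectionally against DMSO.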

[2] = IUF_NPC2c_oligodendrocyte_migration_120hr: Leibniz Research Institute for Environmental Medicine (IUF) 120-hour Neural Progenitor Cell Migration Assay for Oligodendrocyte Migration (NPC2c) (AID 2284297);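 note: O4-positive oligodendrocyte migration distance divided by radial glia migration distance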
Summary of the method: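 Using fetal brain neural progenitor spheres differentiating in N2 medium at 37C, compounds were present for 120 h. Oligodendrocyte migration distance, normalized to radial glia migration, was measured from imaged O4 staining.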

[3] = IUF_NPC2a_radial_glia_migration_120hr: Leibniz Research Institute for Environmental Medicine (IUF) 120-hour Neural Progenitor Cell Migration Assay for Radial Glia Migration (NPC2a) (AID 2284298)
Summary of the method: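 Exposure of 0.3 mm primary hNPC spheres runs day 0 to 120 h with a half-volume medium change at day 3. Fixed cells get Hoechst staining; high-content analysis of nuclear positions yields radial glia migration distance per well, compared against DMSO controls.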

[4] = IUF_NPC2a_radial_glia_migration_72hr: Leibniz Research Institute for Environmental Medicine (IUF) 72-hour Neural Progenitor Cell Migration Assay for Radial Glia Migration (NPC2a) (AID 2284299)
Summary of the method: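 Readout: mean of four manual brightfield measurements of radial glia migration distance (um) at 72 h. hNPC spheres (0.3 mm) exposed to 7 compound concentrations plus solvent control on PDL/laminin, 37C, 5% CO2; activity fitted relative to DMSO.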

[5] = IUF_NPC2b_neuronal_migration_120hr: Leibniz Research Institute for Environmental Medicine (IUF) 120-hour Neural Progenitor Cell Migration Assay for Neuron Migration (NPC2b) (AID 2284300)
Summary of the method: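 Fetal human NPC spheres migrate on PDL/laminin during 120 h compound treatment; neuronal migration distance, glia-normalized, scored versus DMSO control.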

[6] = IUF_NPC3_neuronal_differentiation_120hr: Leibniz Research Institute for Environmental Medicine (IUF) 120-hour Neuronal Differentiation Assay (NPC3) (AID 2284301)
Summary of the method: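 hNPC spheres, PDL/laminin, DMEM/F12 3:1 + 1% N2, 37C, 5% CO2; 7 concentrations + solvent control, 5 d exposure, half-change day 3. Fix 120 h; TUBB3/Hoechst ICC, CNN neuron calling; % neurons vs nuclei, DMSO-normalized.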

[7] = IUF_NPC4_neurite_length_120hr: Leibniz Research Institute for Environmental Medicine (IUF) 120-hour Neuronal Morphology Assay for Neurite Length (NPC4) (AID 2284302)
Summary of the method: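 hNPC spheres (0.3 mm, fetal brain GW 16-19) on PDL/laminin, DMEM:F12 3:1 + 1% N2, 37C 5% CO2; 7 concs + solvent control, day 0-5, half medium change d3; fix 120 h, TUBB3 ICC, mean neurite length um vs DMSO.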

[8] = IUF_NPC5_oligodendrocyte_differentiation_120hr: Leibniz Research Institute for Environmental Medicine (IUF) 120-hour Oligodendrocyte Differentiation Assay (NPC5) (AID 2284304; active = hit-call score of the fitted dose curve at least 0.9, where 1 is the maximum;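 note: primary human fetal neural progenitor spheres plated to migrate and differentiate; share of O4-positive cells among Hoechst nuclei found by CNN image analysis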)
Summary of the method: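 After plating on poly-D-lysine/laminin, fetal-derived hNPC spheres differentiated for 120 h at 37C in compound-containing N2 medium, refreshed by half on day 3. O4 immunostaining over Hoechst nuclei in the migration zone gave oligodendrocyte percentage relative to DMSO.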

[9] = IUF_NPC4_neurite_area_120hr: Leibniz Research Institute for Environmental Medicine (IUF) 120-hour Neuronal Morphology Assay for Neurite Area (NPC4) (AID 2284305; active = hit-call score of the fitted dose curve at least 0.9, where 1 is the maximum)
Summary of the method: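 hNPC spheres on PDL/laminin, N2 medium, 37C/5% CO2; dosed day 0, half-medium refresh day 3; fixed 120 h; TUBB3/Hoechst ICC, high-content imaging; neurite area = mean pixels per neuron (nuclei excluded); DMSO baseline, max 0.1%.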

[10] = IUF_NPC2-5_cytotoxicity_72hr: Cytotoxicity Assessment at 72 hours in the Leibniz Research Institute for Environmental Medicine (IUF) Neural Progenitor Cell Migration and Differentiation Assay for Cytotoxicity (NPC2-5) (AID 2284306; active = hit-call score of the fitted dose curve at least 0.9, where 1 is the maximum;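 note: LDH release into supernatant measured by resorufin fluorescence marking membrane damage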)
Summary of the method: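 hNPC spheres (0.3 mm), PDL/laminin, DMEM/F12 3:1 + 1% N2; cpd from d0, 7 concs + SC, DMSO max 0.1%; half-medium refresh d3. Readout: supernatant LDH via resorufin fluorescence (RFU), 72 h; gain-of-signal fit.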

[11] = IUF_NPC2-5_cytotoxicity_120hr: Cytotoxicity Assessment at 120 hours in the Leibniz Research Institute for Environmental Medicine (IUF) Neural Progenitor Cell Migration and Differentiation Assay (NPC2-5) (AID 2284307; active = hit-call score of the fitted dose curve at least 0.9, where 1 is the maximum;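 for AC50: LDH released into supernatant as membrane damage marker via resorufin fluorescence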)
Summary of the method: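 Membrane-integrity loss is quantified by LDH in supernatant after five days of exposure of migrating, differentiating human fetal NPC spheres; seven serially diluted concentrations are tested with DMSO kept at or below 0.1%.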

[12] = IUF_NPC2-5_cell_number_120hr: Cell Number Assessment at 120 hours in the Leibniz Research Institute for Environmental Medicine (IUF) Neural Progenitor Cell Migration and Differentiation Assay (NPC2-5) (AID 2284308);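 note: count of Hoechst-stained nuclei in migration zone around plated human neural progenitor spheres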
Summary of the method: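 Seven-point serial dilutions plus solvent control were applied to plated 0.3 mm hNPC spheres at differentiation start, with medium half-replaced at day 3. Nuclei positive for Hoechst in the migration zone were enumerated at 120 h.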

[13] = IUF_NPC2-5_viability_120hr: Viability Assessment at 120 hours in the Leibniz Research Institute for Environmental Medicine (IUF) Neural Progenitor Cell Migration and Differentiation Assay (NPC2-5) (AID 2284312)
Summary of the method: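 Human fetal neural progenitor spheres (0.3 mm) plated on poly-D-lysine/laminin in N2 differentiation medium, exposed 120 h with half-medium refresh at day 3. Viability by alamar blue resazurin fluorescence; 7 concentrations, DMSO max 0.1%.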

[14] = CCTE_Mundy_HCI_iCellGluta_NOG_NeuriteLength: CCTE's Neurite Outgrowth Assay in iCellGluta cells for Neurite Length, Mundy Lab (AID 2284318; active = hit-call score of the fitted dose curve at least 0.9, where 1 is the maximum)
Summary of the method: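 Automated high-content imaging of betaIII-tubulin (Alexa Fluor-488) and Hoechst-stained cells gave neurite length, normalized to the DMSO baseline.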

CD69, CD69 (gene 969) = test: BSK_LPS_CD69: BioMAP Diversity Plus: LPS Assay for CD69 Biomarker Activity (AID 2284303); conditions: primary human HUVEC with PBMC
Summary of the method: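 CD69 surface levels were read by ELISA after 24 h chemical treatment of an LPS-stimulated HUVEC plus PBMC co-culture; positive-direction fit against DMSO vehicle.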

IYD (gene 389434) = test: CCTE_GLTED_hIYD: CCTE's human Iodotyrosine Deiodinase (xIYD) Inhibition Assay, Great Lakes Toxicology and Ecology Division (GLTED) Lab (AID 2284317; active = hit-call score of the fitted dose curve at least 0.9, where 1 is the maximum;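 note: cell-free human IYD enzyme made in baculovirus insect cells; iodide freed from monoiodotyrosine measured by cerium arsenite color change at 420 nm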)
Summary of the method: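 Cell-free; baculovirus/insect-cell hIYD + MIT substrate + chemical, 3 h. Dowex column cleanup, then Ce4+/As3+ Sandell-Kolthoff read at A420 nm. Triplicate plates; normalized to 3-nitro-L-tyrosine (positive) and DMSO/NaOH (solvent).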

[15] = VALA_TUBIPS_Agonist_TubuleLength: VALA Sciences human iPS-derived Endothelial Tubule Formation (TUBIPS) Agonism Assay (AID 2284311; active = hit-call score of the fitted dose curve at least 0.9, where 1 is the maximum)
Summary of the method: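 Agonist-mode readout is the gain in imaged tubule length versus DMSO baseline. It was measured by fluorescence high-content imaging 72 h after dosing human iPSC-derived endothelial cells.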

[16] = VALA_TUBIPS_Antagonist_TubuleLength: VALA Sciences human iPS-derived Endothelial Tubule Formation (TUBIPS) Antagonist Assay (AID 2284313; active = hit-call score of the fitted dose curve at least 0.9, where 1 is the maximum)
Summary of the method: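 Tubule length was quantified by high-content imaging of CD31- and nuclear-stained cells, with 0.1% DMSO as neutral and 100 uM suramin as inhibition control. Compounds were applied for 3 days, in 10 ng/ml VEGF, to cultures pre-grown 3 days.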

[17] = VALA_MIGHUV2_Bcatenin: VALA Sciences human Umbilical Vein Endothelial Cell Migration (MIGHUV) Assay, Nuclear Translocation of beta-Catenin after Recovery (AID 2284315; active = hit-call score of the fitted dose curve at least 0.9, where 1 is the maximum)
Summary of the method: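 Nuclear beta-catenin imaged by immunofluorescence with Hoechst counterstain in fixed HUVEC, 24 h after scratch wounding and chemical addition. Six-point concentration-response in triplicate; activity scored as signal increase over 0.1% DMSO vehicle.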

[18] = VALA_MIGHUV2_WoundArea: VALA Sciences human Umbilical Vein Endothelial Cell Migration (MIGHUV) Assay, Area of Scratch Wound after Recovery (AID 2284316; active = hit-call score of the fitted dose curve at least 0.9, where 1 is the maximum)
Summary of the method: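 Wound-area endpoint read by fluorescence imaging of Hoechst-stained nuclei after a 24 h recovery period following scratch of HUVEC monolayers (9000 cells/well). Chemicals dosed within 30 min post-scratch, triplicate 6-point series, 0.1% DMSO vehicle; Cytochalasin D positive control.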

Measured: AC50

N#CCCC(Br)(C#N)CBr (stereo unspecified)
active: [1] 62.1 µM

O=[N+]([O-])c1ccccc1O
inactive: [1]

Cc1cc(C(F)(C(F)(F)F)C(F)(F)F)ccc1NC(=O)c1cccc(I)c1C(=O)NC(C)(C)CS(C)(=O)=O
active: [8] 4.22 µM | [11] 1.5 µM
not listed: [1] | CD69, CD69 (gene 969) | IYD (gene 389434) | [15] | [16] | [17] | [18]
inactive: all other assays above

CCCCOC(=O)COC(=O)c1ccccc1C(=O)OCCCC
inactive: CD69, CD69 (gene 969)

CCC[CH2][Sn]([Cl])([Cl])[CH2]CCC
active: [1] 4.46 µM

O=c1[nH]c(=O)n(Cl)c(=O)n1Cl
inactive: [1]

CCCCCCCCCCCCc1cccc(S(=O)(=O)O)c1
active: IYD (gene 389434) 89.9 µM

CNC(=O)CSP(=O)(OC)OC
inactive: [2] | [3] | [4] | [5] | [6] | [7] | [9] | [10] | [11] | [12] | [13]

O=S1(=O)OC(c2cc(Br)c(O)c(Br)c2)(c2cc(Br)c(O)c(Br)c2)c2ccccc21
inactive: [1]
active: IYD (gene 389434) 117 µM

Nc1ccc(N)cc1
inactive: IYD (gene 389434)

CC(C)[C@@H](Nc1ccc(C(F)(F)F)cc1Cl)C(=O)OC(C#N)c1cccc(Oc2ccccc2)c1 (stereo partly specified)
active: [6] 1.92 µM | [8] 3.8 µM
not listed: [1] | CD69, CD69 (gene 969) | IYD (gene 389434) | [15] | [16] | [17] | [18]
inactive: all other assays above

OCCCCO
inactive: CD69, CD69 (gene 969)

CS(=O)(=O)c1ccc(C(=O)C2C(=O)CCCC2=O)c(Cl)c1COCC(F)(F)F
active: [14] 25 µM
not listed: [1] | CD69, CD69 (gene 969) | IYD (gene 389434) | [15] | [16] | [17] | [18]
inactive: all other assays above

CCCCCCCCCCCCOS(=O)(=O)O
active: IYD (gene 389434) 62.8 µM and 56.8 µM

Cc1ccccc1OP(=O)(Oc1ccccc1C)Oc1ccccc1C
inactive: [2] | [4] | [5] | [6] | [7] | [9] | [10] | [12] | [13]
active: [3] 10 µM | [8] 6.47 µM | [14] 8.67 µM

CC1(C)[C@H](C(=O)O[C@H](C#N)c2cccc(Oc3ccccc3)c2)[C@@H]1/C=C(\Cl)C(F)(F)F
active: [8] 0.983 µM | [12] 0.586 µM
not listed: [1] | CD69, CD69 (gene 969) | IYD (gene 389434) | [15] | [16] | [17] | [18]
inactive: all other assays above

Nc1ncn[nH]1
inactive: [15] | [16] | [17] | [18]

CCOCn1c(-c2ccc(Cl)cc2)c(C#N)c(Br)c1C(F)(F)F
active: [3] 63.4 µM | [4] 36.6 µM | [5] 35.4 µM | [6] 5.42 µM | [7] 14.4 µM | [8] 5.56 µM | [9] 13.4 µM | [10] 50 µM | [11] 41.7 µM | [12] 84.8 µM | [14] 14.1 µM
inactive: [2] | [13]

CCOP(=S)(OCC)O/N=C(\C#N)c1ccccc1
inactive: [1]

CC(=Cc1ccccc1)[N+](=O)[O-]
inactive: [1]

O=C(CCl)Nc1ccccc1
inactive: IYD (gene 389434)

O=C(Cc1ccccc1)OCCc1ccccc1
inactive: CD69, CD69 (gene 969)

Oc1cc(Cl)c(Cl)cc1Cl
inactive: IYD (gene 389434)

O=c1nc(O)n(Cl)c(=O)n1Cl
inactive: [1]

O=S1OC[C@@H]2[C@H](CO1)[C@]1(Cl)C(Cl)=C(Cl)[C@@]2(Cl)C1(Cl)Cl (stereo partly specified)
active: [8] 0.789 µM
not listed: [1] | [14] | CD69, CD69 (gene 969) | IYD (gene 389434) | [15] | [16] | [17] | [18]
inactive: all other assays above

O=C(Nc1ccc(Br)cc1)c1cc(Br)cc(Br)c1O
active: IYD (gene 389434) 118 µM and 100 µM
inactive: IYD (gene 389434)

OC(Cc1ccccc1Cl)(Cn1[nH]cnc1=S)C1(Cl)CC1 (stereo unspecified)
inactive: [2] | [5] | [10] | [12] | [14]
active: [3] 43 µM | [4] 36 µM | [6] 17.5 µM | [7] 36.1 µM | [8] 0.507 µM | [9] 40.3 µM | [11] 126 µM | [13] 35.8 µM

From PubChem BioAssay (EPA / NIEHS)
